This is part of a sample that, as a whole, favours compounds with a hit. Of some 83,000 tested, about 20% had one in any assay.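 A percent growth of 40 corresponds to 60% growth inhibition; 0 means no net growth; -100 means all cells died. Active threshold: below 10.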 Unmarked numbers belong to inactive results. Active and inactive are the calls of the source.
The compounds below were run on HCT-15 colon (assay: NCI-60 one-dose screen, 48 h (100 = growth as untreated, 0 = no growth, -100 = all killed)). Details: 10 µM unless noted.
Experimental: Growth inhibition of the HCT-15 human tumor cell line is measured as a screen for anti-cancer activity. Cells are grown in 96 well plates and exposed to the test compound for 48 hours. Compounds are tested at a single concentration, which is 10^-5 M for most compounds. The reported endpoint is percent growth (GI% or GIPRCNT), where numbers from 0 - 100% represent growth inhibition, and numbers from -100% - 0 represent cell death. For example, a value of 40 represents 60% growth inhibition. A value of 0 means no net growth occurred over the course of the experiment. A value of -40 indicates 40% of cells at the beginning of the experiment died by the end of the experiment. A value of -100 means all cells are dead at the end of the experiment.
NCI-60 Human Tumor Cell Lines Screen was performed using the standard one-dose NCI protocol, which is described in more detail at https://dtp.cancer.gov/discovery_development/nci-60/default.htm.
Compounds with GIPRCNT values below 10 were considered active. Activity score was based on GIPRCNT using the following formula: […]
Score is 0 for GIPRCNT values of 100 or above, 50 for GIPRCNT values of 0, and 100 for GIPRCNT values of -100.

Q: `CC(=O)OC[C@H]1O[C@H](OC(C)=O)[C@H](NC(=O)/C=C/CCl)[C@@H](OC(C)=O)[C@@H]1OC(C)=O` was tested. Which growth did it give?
A: 99.1%

Q: How did the growth turn out when `CCOc1cc2ncc(C#N)c(Nc3ccc(F)c(Cl)c3)c2cc1NC(=O)CC1CCSS1` (stereo not given) was run?
A: -71.1% (active)

Q: With `COc1cc(/C=C/C(=O)c2c(C)oc3nc[nH]c(=O)c23)cc(OC)c1OC` as the compound, how does the growth read?
A: 49.3%

Q: `CC[C@@H]1O[C@H](O[C@@H](c2cnc[nH]2)[C@H](NC(=O)c2nc([C@H](CC(N)=O)NC[C@@H](N)C(N)=O)nc(N)c2C)C(=O)N[C@H](C)[C@H](O)[C@H](C)C(=O)N[C@@H](C(=O)NCCc2nc(-c3nc(C(=O)NCCCCN=C(N)N)cs3)cs2)[C@@H](C)O)[C@H](O[C@@H]2O[C@H](CO)[C@H](O)[C@H](OC(N)=O)[C@@H]2O)[C@H](C)[C@@H]1C` was tested. Which growth did it give?
A: 45.1%

Q: `Cc1cc(N[C@@H]2CCC[C@H](Nc3ccnc4cc(Cl)ccc34)C2)nc(N2CCCCCC2)n1` was tested. Which growth did it give?
A: -73.2% (active)

Q: `O=C(/C=C/c1cccc([N+](=O)[O-])c1)c1ccc(O)c(CN2CCN(c3cc4c(cc3F)c(=O)c(C(=O)O)cn4C3CC3)CC2)c1` was tested. Which growth did it give?
A: -40.1% (active)

Q: Which growth does the source give for `O=[N+]([O-])c1ccc(Nc2nc(NCCN3CCOCC3)ncc2[N+](=O)[O-])cc1` here?
A: 84.9%

Q: How did the growth turn out when `N#Cc1c(N)n(CCNC(=O)c2ccccc2)c2nc3ccccc3nc12` was run?
A: 111%

Q: For `COC(=O)c1cccc(NC(=O)c2ccc(-c3cccc(N)c3)o2)c1`, which growth is on record?
A: 96.6%

Q: `COc1cccc(NC(=O)c2sc3nc(C)c(C(C)=O)cc3c2N)c1` was tested. Which growth did it give?
A: 35.9%

Q: `COC(=O)[C@@H]1CCCN1C(=O)[C@@H]1CCCN1C(=O)[C@H](Cc1ccccc1)NC(=S)Nc1cc(C(F)(F)F)cc(C(F)(F)F)c1` was tested. Which growth did it give?
A: 76.4%

Q: How did the growth turn out when `COc1cc2c(cc1-c1c(C)noc1C)ncc1nc(-c3ccccn3)n([C@H](C)COC(F)F)c12` was run?
A: 23.2%

Q: Which growth does the source give for `COc1cc(-c2nc3ccccc3[nH]2)ccc1OCc1nnc(-c2ccc(CC(C)C)cc2)o1` here?
A: 76.5%

Q: How did the growth turn out when `Cn1c(O)c(N=NC(=O)c2cc(-c3ccccc3)on2)c2ccccc21` was run?
A: 101%

Q: How did the growth turn out when `COc1cc(-c2nn(-c3ccc(Br)cc3)cc2C(=O)O)ccc1O` was run?
A: 103%

Q: With `CCCCC[C@H]1C/C=C2/C(=O)C=C[C@@H]2C/C=C\CCCC(=O)O1` as the compound, how does the growth read?
A: -18.8% (active)

Q: `O=C(Cc1ccc(/C=C/C(=O)c2ncc[nH]2)cc1)Nc1ccccc1` was tested. Which growth did it give?
A: 12.9%

Q: `O=C(CN(C(=O)Cn1c(=O)n2nnnc2c2ccccc21)c1ccccc1C(F)(F)F)Nc1ccc(C(F)(F)F)cc1` was tested. Which growth did it give?
A: 102%

Q: For `CC(=O)c1cc2c(N)c(C(=O)Nc3cccc(F)c3C)sc2nc1C`, which growth is on record?
A: 85%

Q: Which growth does the source give for `COc1ccc(CN2c3ccccc3Sc3ccccc32)c(C(F)(F)F)c1` here?
A: 37.3%

Q: How did the growth turn out when `COc1cc2nc(N3CCCC3)nc(Nc3ccccc3)c2cc1OC` was run?
A: -42.6% (active)

Q: With `O=Nc1c(O)c(Cl)cc2ccccc12` as the compound, how does the growth read?
A: 87.9%

Q: How did the growth turn out when `COc1ccc2c(c1)CC/C(=C\c1cncc(Br)c1)C2=O` was run?
A: 94.7%

Q: Which growth does the source give for `CN(CCCCCl)P(=O)(OCc1ccc([N+](=O)[O-])o1)C(F)(F)c1ccc(CC(=O)NC[C@@H](O)/C=C\[C@@H](O)[C@H](CO)Cc2ccccc2)cc1` (stereo not given in full) here?
A: 96.2%

Q: With `Cc1nn(-c2ccc(F)cc2)c2ncnc(Oc3ccc(NC(=O)Nc4ccc(Cl)c(C(F)(F)F)c4)cc3)c12` as the compound, how does the growth read?
A: 111%

Q: Which growth does the source give for `CCCCC/C(C=C(C#N)C#N)=C/c1ccccc1` here?
A: 47%

Q: Which growth does the source give for `COc1cc2nc(N3CCCC3)nc(NCc3ccccc3)c2cc1OC` here?
A: 6.07% (active)

Q: How did the growth turn out when `CCOC(=O)C(C)(C#N)C1C=CCCC1` (stereo not given) was run?
A: 91.3%

Q: `CCc1c(Nc2ccccc2C)nc(N)[nH]c1=O` was tested. Which growth did it give?
A: 98.4%

Q: How did the growth turn out when `CC[C@@H](C(=O)[C@@H](C)[C@@H](O)[C@H](C)[C@@H]1O[C@@H]([C@@H](CC)C(=O)O)CC[C@@H]1C)[C@H]1OC2(C=C[C@@H](O)[C@]3(CC[C@@](C)([C@H]4CC[C@](O)(CC)[C@H](C)O4)O3)O2)[C@H](C)C[C@@H]1C` (stereo not given in full) was run?
A: 19.8%

Q: How did the growth turn out when `CSc1nc2c(c(=O)[nH]1)C1(C(=O)Nc3ccccc31)c1c(nc(SC)[nH]c1=O)N2` was run?
A: 107%

Q: For `CN1CCN(CCCOc2cccc3nc(Nc4ccc(Cl)c(F)c4)ccc23)CC1`, which growth is on record?
A: -48.3% (active)

Q: `Cn1cc(C(=O)c2nc(-c3c[nH]c4ccc(F)cc34)no2)c2cc(F)ccc21` was tested. Which growth did it give?
A: 68.6%

Q: Which growth does the source give for `C=C1c2nc3ccccc3n2C=C(c2ccc(Cl)cc2)N1Cc1ccc(OC)cc1` here?
A: 67.3%

Q: `C=C1c2nc3ccccc3n2C=C(c2cccc(Cl)c2)N1Cc1ccc(OC)cc1` was tested. Which growth did it give?
A: 25.7%

Q: `CC/C=C\C[C@H](O)C/C=C1/C(=O)C=C[C@@]1(C)C/C=C\CCCC(=O)OC` was tested. Which growth did it give?
A: 101%

Q: For `COc1ccc(SC2c3ccc(C)cc3Oc3nc(N)c(C#N)c(N)c32)cc1` (stereo not given), which growth is on record?
A: -79.9% (active)

Q: `COc1cc2c(cc1-c1c(C)noc1C)ncc1nc(C3CCC(F)(F)CC3)n([C@H](C)COC(F)F)c12` was tested. Which growth did it give?
A: 16.8%

Q: `Cc1ccc2oc(=O)cc(C3c4ccc([nH]4)C(c4cc(=O)oc5ccc(C)cc45)c4ccc([nH]4)C(c4cc(=O)oc5ccc(C)cc45)c4ccc([nH]4)C(c4cc(=O)oc5ccc(C)cc45)c4ccc3[nH]4)c2c1` (stereo not given) was tested. Which growth did it give?
A: -46.9% (active)

Q: For `CCCCCC(=O)Oc1ccc(/C(=C(\C)c2ccc(OC)cc2)c2ccc(OCCN3CCCCC3)cc2)cc1`, which growth is on record?
A: 9.94% (active)
